Screens: PubChem BioAssay, several laboratories
MRP reversal = compounds reversing MRP-mediated drug resistance | H69AR cells + 2 uM doxorubicin, CellTiter-Glo, 72 h | differential viability (reversal), % at 10 µM | hit rate 0.04% among 85,000 | AID 602;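 active = viability drop by adding the cancer drug above about 55%, with treated viability meeting a 40% cutoff, limit read from the data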;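 note: viability without doxorubicin minus viability with 2 µM doxorubicin for each compound; larger differential means the compound sensitizes cells more to doxorubicin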
sEH activator = soluble epoxide hydrolase (human) activation. purified human sEH enzymatic activity, activator screen. hit rate 0.04% among 91,000. activation, % at 2 µM. P34913. AID 717; in the data active = activation above about 37%
Target sequence (P34913 whole entry, looked up): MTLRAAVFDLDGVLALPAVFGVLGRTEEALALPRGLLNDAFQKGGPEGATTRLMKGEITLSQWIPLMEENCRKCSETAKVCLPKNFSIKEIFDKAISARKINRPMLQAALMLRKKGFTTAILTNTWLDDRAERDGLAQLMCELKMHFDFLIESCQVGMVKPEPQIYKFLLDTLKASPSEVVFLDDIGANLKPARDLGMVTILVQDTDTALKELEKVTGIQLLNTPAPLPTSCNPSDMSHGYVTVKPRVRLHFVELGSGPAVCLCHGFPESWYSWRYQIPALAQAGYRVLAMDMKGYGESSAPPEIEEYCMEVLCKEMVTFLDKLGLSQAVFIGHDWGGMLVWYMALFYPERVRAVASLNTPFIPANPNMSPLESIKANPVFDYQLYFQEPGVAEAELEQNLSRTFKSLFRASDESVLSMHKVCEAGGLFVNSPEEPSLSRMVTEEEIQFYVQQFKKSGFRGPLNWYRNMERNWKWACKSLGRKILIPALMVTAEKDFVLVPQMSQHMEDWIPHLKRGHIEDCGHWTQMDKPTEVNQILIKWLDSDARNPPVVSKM
sEH inhibitor = soluble epoxide hydrolase (human) inhibition | inhibition, % at 2 µM | P34913 | AID 707 | hit rate 0.34% among 91,000 | recombinant human sEH enzymatic activity assay; in the data active = inhibition above about 80%
Measles CPE = protection of cells from measles virus. Measles virus-infected cells, CPE protection, absorbance. protection (pct of control), % at 4 µM. hit rate 1.5% among 140,000; in the data active = protection mostly above about 24%, no sharp cut-off; inactive = mostly below about 26%
sdo1 growth = restores growth of sdo1-depleted yeast; AID 817; hit rate 0.21% among 140,000; z-score at 10 µM; S. cerevisiae sdo1-depleted JHY4D growth rescue, OD600 30 h; active compounds read high; pdr5 snq2 efflux-pump mutant strain;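 active = z-score above 3 at both the 24 hr and the 30 hr optical density reads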;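 note: z-score against mean and SD of all compound wells on the same plate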
MRP1 act = activates MRP-1. H69AR cells + doxorubicin, viability rescue, CellTiter-Glo. viability increase, % at 10 µM. hit rate 0.61% among 140,000. AID 799;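 active = viability gain under doxorubicin at or above a set limit, the compound median plus 3 SD, cut at about 4.7% in these data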;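 note: MRP-1 overexpressing cells given doxorubicin 25 µM after compound pretreatment; 18-22 h compound pretreatment then 72 h with doxorubicin before readout; 0% = doxorubicin-only wells and 100% = vehicle-treated cells without doxorubicin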
* = called active by the depositor; / = no result shown; [ ] = remark or other dose. Most compounds without a hit are left out; they make up all but 2.5% or so of the library.

SMILES	MRP reversal	sEH activator	sEH inhibitor	Measles CPE	sdo1 growth	MRP1 act
COC(=O)c1ccc(N2C(=O)CC(N3CCOCC3)C2=O)cc1 (stereo not given)	18	/	/	40*	0.86	0
COc1ccc(OC)c(NC(=O)CSc2nnc(CNC(=O)COc3ccc(Cl)cc3)o2)c1	13	5	-1	1	0.2	5.6*
Cc1ccc(C(=O)NCCCN2CCOCC2)cc1	1	24	-25	/	/	/
Cc1nn(Cc2cccc(C(=O)NCC(C)C)c2)c(C)c1Br	-6	-34	38	27*	-0.63	0
N#Cc1c(NC(=O)c2ccccc2)sc2c1CCC2	-26	4	-3	2	-0.4	-2
COc1ccc(CC(=O)Nc2nc(-c3cccc([N+](=O)[O-])c3)cs2)cc1	/	/	/	17	0.7	2
O=C(Nc1nnc(CC(=O)N2CCCC2)s1)c1cnccn1	6	/	/	/	/	/
Cc1c(NC(=O)c2noc(C(C)C)c2[N+](=O)[O-])c(=O)n(-c2ccccc2)n1C	-4	2	-5	29*	0.55	1
O=c1cc(CSc2ccc(S(=O)(=O)N3CCCCC3)cn2)nc2sccn12	-12	0	-3	3	0.14	-1
CC1CCc2nc(N)c(C#N)c(-c3cccnc3)c2C1 (stereo not given)	-26	-10	10	76*	-0.43	-5
COc1ccc(C(=O)Cn2c(NCCO)nc3ccccc32)cc1OC	-8	1	-2	19	0.27	-3
CC(=O)Nc1ccc(-c2csc(NC(=O)CCCc3cccs3)n2)cc1	/	/	/	110*	0.2	-1
COc1cc(/C=N/OCC(=O)Nc2cc(C)on2)ccc1OCc1ccccc1	/	/	/	75*	0.84	-2
CN1CCN(CCCNC(=O)Nc2cccc3ccccc23)CC1	8	-20	19	44*	0.86	-2
Cc1ccc(OCCN2CCN(C(=O)CCC(=O)Nc3nnc(C(C)C)s3)CC2)cc1	11	-8	8	10	0	0
Cc1cc(C)cc(NC(=O)Cn2c(-c3ccccc3Cl)nc3ccccc32)c1	/	/	/	35*	-1.3	-5
Cc1nnc(NC(=O)Cn2cnc3c2c(=O)n(C)c(=O)n3C)s1	-3	5	-5	8	-0.57	0
O=C(CSc1nc(-c2ccccc2)c(-c2ccccc2)[nH]1)N1CCN(S(=O)(=O)c2ccccc2)CC1	32	4	-5	28*	-0.4	-5
CCOC(=O)c1c(C)n(C)c2ccc(OC)c(NC(=O)CCN3CCSCC3)c12	-4	3	-2	37*	1.1	0
O=C(O)CCc1nc2ccccc2n(CCc2ccccc2)c1=O	19	-8	8	6	1.1	-1
CCC1(C)CC(=O)N(c2ccc(C(=O)O)c(O)c2)C1=O (stereo not given)	-2	-24	25	36*	0.04	-2
Cc1ccc(NC(=O)CSc2ccc3nnc(CCNC(=O)c4ccccc4)n3n2)c(C)c1	/	/	/	9	1.8	-1
O=C(NC1=NCCS1)C1Cc2ccccc2CN1C(=O)c1ccccc1 (stereo not given)	3	3	-2	29*	0.24	-1
COc1ccc(C(=O)Nn2cnc3scc(-c4cccs4)c3c2=O)c(O)c1	0	-7	8	17	-0.68[7.5 µM]	-2
Cc1ccc(C2CC(c3ccccc3)=NN2C(=S)Nc2ccccc2)o1 (stereo not given)	/	-6	7	1	-1.4	-1
SMILES	MRP reversal	sEH activator	sEH inhibitor	Measles CPE	sdo1 growth	MRP1 act
CCc1nnc(NC(=O)C2CCCN2S(=O)(=O)c2ccc(C)cc2)s1 (stereo not given)	-12	0	-2	16	0.19	6.8*
Cc1ccc(Sc2oc(/C=N/n3cnnc3)cc2Br)cc1	-48	-14	14	13	-2.8	-3
COC(C(=O)NC(C(C)C)C(C)C)c1ccccc1 (stereo not given)	/	/	/	8	-0.04	0
CCOc1ccc(C2C(C(=O)c3ccc(C)o3)=C(O)C(=O)N2CCN2CCOCC2)cc1OC (stereo not given)	-10	/	/	12	-0.03	0
Cn1cc([N+](=O)[O-])c(C(=O)Nc2cc(Oc3cccnc3)cc([N+](=O)[O-])c2)n1	/	-7	8	2	0.22	-4
COc1ccc(C(=O)c2sc3nc(C)cc(-c4cccs4)c3c2N)cc1OC	/	/	/	7	-0.18	-1
N=C(N)SCc1cn2ccccc2n1	/	/	/	1	-0.33	4.9*
COc1ccc(NCc2nnc(SCC(=O)c3ccc(OC)cc3)o2)cc1	-5	-30	30	38*	-0.22	-3
O=C(NCc1ccccc1)c1cccc(COc2cc(Cl)ccc2Cl)c1	/	/	/	44*	-0.17	1
COc1ccccc1C1C(C(=O)c2sc(C)nc2C)=C(O)C(=O)N1CCN1CCOCC1 (stereo not given)	/	/	/	10	0.49	7.6*
Cc1ccc(-c2nnc3n2CCCCC3)cc1	15	-3	1	29*	1.9	-1
O=C(c1ccc2c(c1)OCO2)N(Cc1ccco1)C1(C(=O)NC2CCCCC2)CCCCC1	/	-7	5	2	-1.2	-2
Cc1cccc2nc(C(F)(F)F)nc(=O)n12	/	3	-3	43*	0.42	0
O=C(CCCC(=O)N(CC(=O)NC1CCCC1)C1CCCC1)Nc1ccccn1	-7	4	-4	70*	0.58	-1
O=C(CSc1nc2ccc(Cl)cc2[nH]1)NCCc1ccc(Cl)cc1	/	/	/	4	-1.8	-1
CC(NC(=O)CSc1nnc(-c2cccc(S(=O)(=O)N3CCCCC3)c2)o1)C12CC3CC(CC(C3)C1)C2 (stereo not given)	-12	-93	93*	5	-1.5	-2
CCCCOc1ccc(/C=C/C(=O)OCC(=O)NC(=O)NCC(C)C)cc1OCC	/	/	/	6	0.86	0
CC(C)NC(=O)C(Sc1ccccc1)c1ccccc1 (stereo not given)	/	7	-6	30*	0.12	-1
CC12C(=O)N(c3nccs3)C(=O)C1C1C=CC2C1 (stereo not given)	3	4	-3	6	1.9	-1
O=C(NC(=S)NNS(=O)(=O)c1ccccc1)c1ccccc1[N+](=O)[O-]	/	/	/	40	0.12	0
CCN(CC)S(=O)(=O)c1cccc(NC(=O)CCSc2ccc(Cl)cc2)c1	/	/	/	4	-0.67	5.5*
O=c1/c(=C\c2cccnc2)sc2nc3ccccc3n12	3	-5	3	1	0.4	-1
CC(=O)c1ccc(NC(=O)CN2CCN(c3ncccn3)CC2)cc1	/	-9	10	78*	0.12	-1
CN(C)c1ccc(/C=N/NC(=O)CN(c2cccc(Cl)c2)S(C)(=O)=O)cc1Br	/	-44	45	10	1.4	0
COc1ccc(NC(=O)CC2C(=O)N(c3cccc(OC)c3)C(=O)N2CCC(C)C)cc1 (stereo not given)	7	8	-8	1	-0.1	0
O=C(CSc1nc2ccc(Cl)cc2[nH]1)NCCc1ccccc1	/	/	/	29*	-0.49	1
COc1cccc(C2C(C(=O)c3cccs3)=C(O)C(=O)N2c2cc(C)on2)c1 (stereo not given)	18	/	/	37*	0.19	0
COc1cc(C(=O)NCC(c2ccco2)N(C)C)cc(OC)c1OC (stereo not given)	/	/	/	7	0.96	-1
CC(C)(OC1OC(CO)C(O)C(O)C1O)[C@H]1Oc2ccc3ccc(=O)oc3c2[C@H]1O (stereo not given in full)	/	/	/	3	0.48	-1
O=c1oc2cc(OCc3ccc(F)cc3F)ccc2cc1-c1ccc2ccccc2n1	/	/	/	21	-0.43	-3
